Results as given in PubChem BioAssay AID1159580 (chemical genetic matrix, 2015).
Where “and” joins values, the source holds several entries; their conditions need not be identical. Equal entries are not always repeated. Hit rate of the full screen: of about 5,500 compounds, about 2,000 (36%) were called active. About 18% were inconclusive and are not listed. Rule as the data show it: active = normalized growth mostly below about 0.91 (no sharp cut-off); inconclusive = no clear call, values can overlap the other calls; inactive = mostly above about 0.92. This is one part of the list.

Assay: chemical genetic growth profiling, strain panel (AID 1159580);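 also: tested at 20 µM; growth read once vehicle control cultures reached saturation at 30 °C; 1 = growth at the plate median or of vehicle wells; lower values mean less growth of the strain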
Conditions: S. cerevisiae deletion strains, growth OD
[1] = locus YDL101C, strain DUN1, stronger effect = lower value
[2] = locus YGR078C, strain PAC10, stronger effect = lower value
[3] = locus YHR030C, strain SLT2, stronger effect = lower value
[4] = locus YJR075W, strain HOC1, stronger effect = lower value
[5] = locus YNL153C, strain GIM3, stronger effect = lower value
[6] = locus YNL322C, strain KRE1, stronger effect = lower value
[7] = locus YHR079C, strain IRE1, stronger effect = lower value
[8] = locus YJL095W, strain BCK1, stronger effect = lower value
[9] = locus YJR066W, strain TOR1, stronger effect = lower value
[10] = locus YLR113W, strain HOG1, stronger effect = lower value
[11] = locus YNL183C, strain NPR1, stronger effect = lower value
[12] = locus YOR231W, strain MKK1, stronger effect = lower value
[13] = locus YPL256C, strain CLN2, stronger effect = lower value

Measured: normalized growth

CC1CN=C(NC2CCCCC2)S1 (centres undefined)
inactive: locus YAL013W, strain DEP1, stronger effect = lower value 0.987 | locus YBR229C, strain ROT2, stronger effect = lower value 1 | [1] 0.977 | locus YDL134C, strain PPH21, stronger effect = lower value 1.01 | locus YDR150W, strain NUM1, stronger effect = lower value 0.947 | locus YEL061C, strain CIN8, stronger effect = lower value 1.01 | [2] 0.998 | [3] 0.997 | locus YHR087W, strain rtc3, stronger effect = lower value 1.02 | locus YJL187C, strain SWE1, stronger effect = lower value 1.01 | locus YJR043C, strain POL32, stronger effect = lower value 0.982 | [4] 0.998 | locus YLR039C, strain RIC1, stronger effect = lower value 1.05 | locus YLR058C, strain SHM2 (second series), stronger effect = lower value 0.988 | locus YLR085C, strain ARP6, stronger effect = lower value 1.02 | locus YLR262C, strain YPT6, stronger effect = lower value 1.04 | locus YML094W, strain GIM5, stronger effect = lower value 1 | locus YMR219W, strain ESC1, stronger effect = lower value 1.01 | locus YMR263W, strain SAP30, stronger effect = lower value 0.93 | [5] 1.01 | locus YNL298W, strain CLA4 (second series), stronger effect = lower value 1.02 | [6] 0.99 | locus YNR030W, strain Alg12, stronger effect = lower value 1 | locus YOL006C, strain TOP1, stronger effect = lower value 1.01 | locus YPL055C, strain LGE1, stronger effect = lower value 0.874 | locus YPL241C, strain CIN2, stronger effect = lower value 1.01 | locus YPR135W, strain CTF4, stronger effect = lower value 1.01

C[N+]1(C)C2CCC1CC(OC(=O)C(CO)c1ccccc1)C2 (centres undefined)
inactive: locus YAL040C, strain CLN3, stronger effect = lower value 1.04 and 1.01 | locus YCL061C, strain MRC1 (second series), stronger effect = lower value 1 | locus YDR363W, strain ESC2, stronger effect = lower value 0.993 | locus YER002W, strain NOP16, stronger effect = lower value 1 and 0.996 | [2] 1.02 | [3] 0.972 | [7] 0.976 | [8] 1 | [9] 0.917 | [4] 1 | [10] 0.989 | locus YNL128W, strain TEP1, stronger effect = lower value 1.01 | [5] 1.01 | locus YNL175C, strain NOP13, stronger effect = lower value 1.01 | [11] 0.929 | locus YNL197C, strain WHI3, stronger effect = lower value 1.02 and 1.01 | locus YNL224C, strain SQS1, stronger effect = lower value 1.01 and 0.997 | [6] 1.03 and 1.02 | locus YOR083W, strain WHI5 (second series), stronger effect = lower value 1.02 | [12] 0.968 | [13] 0.957

COc1cc(C2SCCS2)cc(Br)c1OC(=O)NC(=O)c1c(Cl)cccc1Cl
inactive: locus YAR019C, strain CDC15, stronger effect = lower value 0.965 | locus YBL105C, strain PKC1, stronger effect = lower value 0.955 | locus YBR135W, strain CKS1, stronger effect = lower value 0.968 | locus YBR136W, strain MEC1, stronger effect = lower value 0.954 | locus YBR160W, strain CDC28, stronger effect = lower value 0.956 | locus YDL017W, strain CDC7, stronger effect = lower value 0.958 | locus YDL028C, strain MPS1, stronger effect = lower value 0.962 | [1] 0.952 | locus YDL108W, strain KIN28, stronger effect = lower value 0.953 | locus YDL132W, strain cdc53, stronger effect = lower value 0.962 | locus YDL214C, strain PRR2, stronger effect = lower value 0.953 | locus YDR052C, strain DBF4, stronger effect = lower value 0.966 | locus YDR054C, strain cdc34, stronger effect = lower value 0.955 | locus YDR226W, strain ADK1, stronger effect = lower value 0.937 | locus YDR477W, strain SNF1, stronger effect = lower value 0.939 | locus YER123W, strain YCK3, stronger effect = lower value 0.936 | locus YER133W, strain GLC7, stronger effect = lower value 0.936 | locus YFL009W, strain cdc4, stronger effect = lower value 0.956 | locus YFL029C, strain CAK1, stronger effect = lower value 0.974 | locus YFR003C, strain YPI1, stronger effect = lower value 0.948 | locus YFR019W, strain FAB1, stronger effect = lower value 0.966 | locus YFR028C, strain CDC14, stronger effect = lower value 0.968 | locus YGR040W, strain KSS1, stronger effect = lower value 0.936 | locus YGR052W, strain FMP48, stronger effect = lower value 0.988 | locus YGR092W, strain DBF2, stronger effect = lower value 0.919 | [7] 0.985 | locus YHR082C, strain KSP1, stronger effect = lower value 1.06 | locus YHR205W, strain SCH9, stronger effect = lower value 0.987 | locus YIL147C, strain SLN1, stronger effect = lower value 0.963 | [8] 0.958 | locus YJL128C, strain PBS2, stronger effect = lower value 0.916 | locus YJL157C, strain FAR1, stronger effect = lower value 0.909 | locus YJR016C, strain ILV3, stronger effect = lower value 0.966 | locus YJR066W, strain TOR1 (second series), stronger effect = lower value 0.926 | [9] 1.02 | locus YKL048C, strain ELM1, stronger effect = lower value 0.951 | locus YKL067W, strain YNK1, stronger effect = lower value 0.943 | locus YKL101W, strain HSL1, stronger effect = lower value 0.957 | locus YKL193C, strain SDS22, stronger effect = lower value 0.974 | locus YKL203C, strain TOR2, stronger effect = lower value 0.974 | [10] 1 | locus YLR133W, strain CKI1, stronger effect = lower value 0.942 | locus YLR403W, strain SFP1, stronger effect = lower value 0.905 | locus YML070W, strain DAK1, stronger effect = lower value 0.962 | locus YMR001C, strain CDC5, stronger effect = lower value 0.962 | locus YMR205C, strain PFK2 (second series), stronger effect = lower value 0.954 | locus YMR277W, strain FCP1, stronger effect = lower value 0.966 | locus YNL006W, strain LST8, stronger effect = lower value 0.967 | locus YNL020C, strain ARK1, stronger effect = lower value 0.942 | locus YNL161W, strain CBK1, stronger effect = lower value 0.951 | [11] 0.997 | locus YNL207W, strain RIO2, stronger effect = lower value 0.964 | locus YNL222W, strain SSU72, stronger effect = lower value 0.975 | locus YNL307C, strain MCK1 (second series), stronger effect = lower value 0.937 | locus YOL078W, strain AVO1, stronger effect = lower value 0.96 | locus YOL136C, strain PFK27, stronger effect = lower value 0.937 | locus YOR061W, strain CKA2, stronger effect = lower value 0.934 | locus YOR119C, strain RIO1, stronger effect = lower value 0.994 | [12] 0.993 | locus YOR329C, strain SCD5, stronger effect = lower value 0.956 | locus YPL031C, strain PHO85, stronger effect = lower value 0.905 | locus YPL153C, strain RAD53, stronger effect = lower value 0.941 | locus YPL204W, strain HRR25, stronger effect = lower value 0.876 | locus YPL209C, strain IPL1, stronger effect = lower value 0.963 | [13] 1.07 | locus YPR025C, strain CCL1, stronger effect = lower value 0.966 | locus YPR106W, strain ISR1, stronger effect = lower value 0.957 | locus YPR111W, strain DBF20, stronger effect = lower value 0.933 | strain NNK1, stronger effect = lower value 0.957 | strain TSCII, stronger effect = lower value 0.958
active: [3] 1.15 [resistant]
